# Molecular target: BRD2
# Test: pooled miR-30 sensor sort-seq; sequence = guide strand
# Details: shRNA
row,Sequence,sensor-assay potency score (higher = more potent)
1,TTATTTACAAGTTAGAATCAAC,-0.816
2,TTCTCATTCGCTTTCTTGGGGG,-0.27
3,TAATTTTGTGATAATCCGGTAG,0.162

# Molecular target: BRMS1L
# Test: as above
# Details: shRNA
row,Sequence,sensor-assay potency score (higher = more potent)
1,TTCTTTATAAAGTTGATCTTTG,-0.111
2,TAACATATCAATGAGATCTATT,-0.518
3,TTGTAGTTTTGCATCCACCTGA,0.526
4,TTCTGAGCTATCTCCATCCTCG,-0.213
5,TGGACCTGAAACAACAACTGGC,-0.0627
6,TTCACAGTCTTCATCATCCATT,-0.228
7,TTCAGATCTAGCACTGTGCAGA,-0.0416
8,TTTGGTAACACTAATAAGGTAA,-0.0586
9,TTCAAGAATATCAAGATCTTGT,0.566
10,TTCTTCTTCTTTCACAGTCTTC,-0.927
11,TTCTTTACAGATTCTAAGCAGA,-0.334
12,TATAGCAACAGCTTTTCGCTCT,0.681

# Molecular target: BRP44L
# Test: as above
# Details: shRNA
row,Sequence,sensor-assay potency score (higher = more potent)
1,TTCGGACATAGTCCGCCGCTTT,-1.36
2,TTTTGAGCTACTCTTTATGGAA,-0.685
3,TTTGATAAGCCGCCCTCCCTGG,-0.467
4,TCGTGTTTGATAAGCCGCCCTC,-0.468
5,TCAAAGAATAGCAACAGAGGGC,-0.477
6,TACCTTGTAGGCAAATCTCATG,-1.15
7,TTTTTCATTAAGTAAATTCTAA,-0.748
8,TTGCTTCGGACATAGTCCGCCG,-0.944
9,TAACATTTTTAAACAGTGGGGA,0.282
10,ATGAATGTCAAAGAATAGCAAC,-1.23
11,TAGTCCCGGAAATCCTTGCTTC,-0.727
12,TTAATTGCATATTTTGAGCTAC,-0.357

# Molecular target: BST2
# Test: as above
# Details: shRNA
row,Sequence,sensor-assay potency score (higher = more potent)
1,TTCTTGTCCGCGATTCTCACGC,-0.275
2,TCGCTGTTGGCCTTGATGGTGA,-1.17
3,TACAGCGCTTATCCCCGTCTTC,-1.34
4,TCAAGCTCCTCCACTTTCTTTT,-0.76
5,TTGTCCGCGATTCTCACGCTTA,-0.717
6,TTTCTCTTCTCAGTCGCTCCAC,0.121
7,TCTCACGCTTAAGACCTGGTTT,-0.474
8,TAGTACTTCTTGTCCGCGATTC,-1.14
9,TTCTCAGTCGCTCCACCTCTGC,-1.51
10,TTCTCTTCTCAGTCGCTCCACC,-0.48
11,TTGATGGTGAAGATAATCAAGG,-1.58
12,TTAATGTAGTGATCTCTCCCTC,-0.16
13,TGAAGCTTATGGTTTAATGTAG,-0.303

# Reference: the OligoGym collection
